Values joined by “and” are separate entries in the source; they are usually repeats but may differ in a detail not shown here. Equal entries are not always repeated.
The compounds below were run against Voltage-gated potassium channel subunit beta-2 (Rattus norvegicus) (UniProt P62483) (assay: enhancers of rat Kvbeta2 NADPH turnover – biochemical, NADPH fluorescence, primary screen (AID 623;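 note: fluorescence intensity change per second fitted from 20 to 320 s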)). Settings: Recombinant KvBeta, NADPH fluorescence decrease slope, 10 min; at 10 µM; active compounds read low;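 active = NADPH fluorescence slope more negative than the mean of all samples by about 3 SD, 99.7% confidence; inactive = the rest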.
Voltage-gated potassium channel subunit beta-2 (Rattus norvegicus), sequence (P62483 whole entry, looked up): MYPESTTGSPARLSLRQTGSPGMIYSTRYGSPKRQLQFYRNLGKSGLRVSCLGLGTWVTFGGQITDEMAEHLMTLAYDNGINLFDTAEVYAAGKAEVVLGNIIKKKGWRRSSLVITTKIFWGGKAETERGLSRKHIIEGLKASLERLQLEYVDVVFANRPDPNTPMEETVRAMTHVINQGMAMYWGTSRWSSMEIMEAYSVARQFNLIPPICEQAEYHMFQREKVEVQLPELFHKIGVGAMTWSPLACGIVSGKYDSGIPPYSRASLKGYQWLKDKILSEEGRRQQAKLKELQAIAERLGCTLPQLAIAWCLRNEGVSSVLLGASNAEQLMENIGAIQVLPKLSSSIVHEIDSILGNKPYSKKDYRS

NADPH fluorescence slope, inactive:
N#CC1=C(N)N(c2ccccc2)C(c2ccccc2)C1(C#N)C#N (centres undefined) -7.8e-07
CC(C)NCC(O)COc1cccc2[nH]ccc12 (centres undefined) -4.4e-05
COCc1cc(=O)[nH]c(Nc2nc3ccccc3o2)n1 -5.1e-05
O=C(O)c1cc(=O)cc(C(=O)O)[nH]1 -2e-06
Cc1cc(C)n(S(=O)(=O)Cc2ccccc2)n1 -1.7e-05
Cn1c(Cl)cnc1C1CC(=O)c2cc(Cl)ccc2O1 (centres undefined) -8.8e-06
CCOC(=O)CC(C#N)c1cn(C)c2ccccc12 (centres undefined) -3.8e-05
CCCC(=O)Nc1ccc(OCC(O)CNC(C)C)c(C(C)=O)c1 (centres undefined) 3e-05
CC1(C)SC2[C@H](NC(=O)C(NC(=O)N3CCNC3=O)c3ccccc3)C(=O)N2C1C(=O)O (some centres undefined) -5.2e-05
CCOC(=O)C1=C(CSc2nc(C)cc(C)c2C#N)OC(N)=C(C#N)C1c1cccs1 (centres undefined) -2.9e-05
Cc1ccc(N(CC2=NCCN2)c2cccc(O)c2)cc1 -5.4e-05 and -3.9e-05
Cc1cc(NS(=O)(=O)c2ccc(N)cc2)no1 -2.3e-05
O=c1cc(NCc2ccccc2)nc2n1CCCS2 -0.000115
COc1ccc2c(C)nc(Nc3nc(C)cc(C)n3)nc2c1 -1e-05
Fc1cc(F)c(F)c(SCCc2ccncc2)c1F -1.5e-05
CN1CCN(C2=Nc3ccccc3Oc3ccc(Cl)cc32)CC1 -4.1e-05
Cc1cnc(NC(=O)C2=C(O)c3ccccc3S(=O)(=O)N2C)s1 -1.4e-05
COc1cccc2c1C(=O)c1c(O)c3c(c(O)c1C2=O)C[C@@](O)(C(=O)CO)C[C@@H]3O[C@H]1C[C@H](N)[C@H](O)[C@H](C)O1 2.3e-06
O=S(=O)(c1cccc2cnccc12)N1CCCNCC1 -6.3e-05
CC(C)Cc1ccc(C(C)C(=O)O)cc1 (centres undefined) -4.6e-05
C[C@H](CS)C(=O)N1CCC[C@H]1C(=O)O -4e-05
COC(=O)C1=C(C)NC(C)=C(C(=O)OC)C1c1ccccc1[N+](=O)[O-] -1.4e-05
O=C(c1ccc2c(c1)OCCO2)N1CCCCC1 1.1e-06
Nc1ccc(S(=O)(=O)Nc2ncccn2)cc1 -6.3e-05
COc1ccccc1C1C(C#N)=C(N)Oc2cc(C)n(Cc3ccccn3)c(=O)c21 (centres undefined) -3.2e-05
CC(=O)O[C@H]1C(=O)[C@]2(C)[C@H]([C@H](OC(=O)c3ccccc3)[C@]3(O)C[C@H](OC(=O)[C@H](O)[C@@H](NC(=O)c4ccccc4)c4ccccc4)C(C)=C1C3(C)C)[C@]1(OC(C)=O)CO[C@@H]1C[C@@H]2O -1.6e-05
CCC(=O)O[C@@H]1CC(=O)O[C@H](C)CC=CC=C[C@@H](O)[C@H](C)C[C@H](CC=O)[C@H](O[C@H]2O[C@H](C)[C@@H](O[C@H]3C[C@@](C)(O)[C@@H](OC(=O)CC)[C@H](C)O3)[C@H](N(C)C)[C@H]2O)[C@H]1OC -4.8e-05
CCCn1c(=O)[nH]c(=O)c2[nH]cnc21 -7.3e-05
CC[N+](C)(C)Cc1ccccc1Br 1.7e-05
COC(=O)c1cc(=O)n2c(-c3ccc(OC)cc3)csc2n1 -3.1e-05
COc1ccccc1OCC(O)COC(N)=O (centres undefined) -3.9e-05
COc1cc2nc(N3CCN(C(=O)c4ccco4)CC3)nc(N)c2cc1OC -1.8e-05
Cc1nnc(SCC2=C(C(=O)O)N3C(=O)[C@@H](NC(=O)Cn4cnnn4)[C@H]3SC2)s1 -4.7e-05
Clc1ccc2c(c1)C(N1CCNCC1)=Nc1ccccc1O2 -7.1e-06
CC1(C)S[C@@H]2[C@H](NC(=O)[C@H](C(=O)O)c3ccsc3)C(=O)N2[C@H]1C(=O)O -4.7e-05
O=C(O)c1cc(=O)c2c(OCC(O)COc3cccc4oc(C(=O)O)cc(=O)c34)cccc2o1 -6.1e-05
CC[C@H]1OC(=O)C[C@@H](O)[C@H](C)[C@@H](O[C@@H]2O[C@H](C)C[C@H](N(C)C)[C@H]2O)[C@@H](CC=O)C[C@@H](C)C(=O)C=C[C@]2(C)O[C@H]2[C@@H]1C -2.6e-05
O=C(O)CCNC(=O)c1ccccc1 2.2e-06
Cc1ccc(C2C3CN(C(C)C)CC=C3C(C#N)=C(N)C2(C#N)C#N)cc1 (centres undefined) -1.4e-05

From PubChem BioAssay
